Source: PubChem BioAssay (Tox21)
Results filed as inconclusive are left out. Calls of active or inactive are those of the source. Calls follow the shape of the dose curve; as a rule, active = well fitted cell-killing curve with a large enough effect in the repeat runs; inconclusive = weak or mixed curves, or effect the other way; inactive = flat fitted curve, though single readings scatter.

Test: Nuclear factor erythroid 2-related factor 2/antioxidant responsive element (Nrf2/ARE) small molecule agonists: qHTS cell viability counter screen in human keratinocytes (AID 1919968); also: nearly all actives have a fitted effect of over 55% in size
Settings: KeratinoSens HaCaT ARE cells viability, CellTiter-Fluor, 24 h; series mostly up to 92.4 µM; activity change, negative = cytotoxicity: at the top concentration
Excerpt: U.S. Tox21 Program National Center for Advancing Translational Sciences [NCATS] Division of Preclinical Innovation [DPI] U.S. Environmental Protection Agency [EPA] National Institutes of Environmental Health Sciences [NIEHS] National Toxicology Program [NTP] U.S. Food and Drug Administration [FDA] Tox21 Assay Overview: Oxidative stress has been implicated in the pathogenesis of a variety of diseases ranging from cancer to neurodegeneration. The antioxidant response element (ARE) signaling pathway plays an important role in the amelioration of oxidative stress. The KeratinoSens (Givaudan, Switzerland) is an in vitro test method which quantifies luciferase induction as a measure of activation of Keap1-Nrf2-antioxidationt/electrophile response element (ARE) dependant pathway in HaCaT human keratinocytes stably transfected with a selectable plasmid. The KeratinoSens assay is a cell-based assay with a reporter cell line to detect potential skin sensitizers by their ability to induce the Nrf2/ARE-response. The activation of the report gene under culture conditions can be detected by ONE-Glo Luciferase Assay System (Promega, Madison, WI). This cell line has been used to screen the Tox21 10K compound library to identify agonists that induce oxidative stress. The cytotoxicity of the Tox21 compound library against the KS-ARE cell line was tested in parallel by measuring the cell viability using CellTiter- Fluor assay system (Promega, Madison, WI) in the same wells.
Tox21 Assay Protocol Summary: HaCaT derived cell line KeratinoSens were dispensed at 1,500 cells/5uL/well in 1536-well white wall/solid bottom plates using a Multidrop Combi (ThermoFisher Scientific, Waltham, MA) dispenser. After the assay plates were incubated at 37 C/5% CO2 for 5 h, 23 nL of compounds dissolved in DMSO, positive controls or DMSO only was transferred to the assay plate by a pintool workstation (Kalypsys, San Diego, CA). The plates were incubated at 37 C/5% CO2 for 23 h, followed by addition of 1uL/well of CellTiter-Fluor reagent into the assay plates using a Flying Reagent Dispenser (Aurora Discovery, San Diego, CA) for cell viability readout that measures cytotoxicity. After 1 h incubation at 37 C/5% CO2 the fluorescence intensity was measured using a ViewLux (PerkinElmer, Shelton, CT) plate reader.
% is scaled to controls: 0 for no effect and ±100 for the full control effect; potency is read from the fitted curve at half-maximal effect.

Structure (SMILES) | activity change, negative = cytotoxicity | Potency
O=CN1CCOCC1 | 2.07% (inactive) | –
CC(=O)Nc1ccc(S(=O)(=O)Nc2cc(C)on2)cc1 | -2.29% [at 42.5 µM] (inactive) | –
O=c1cc(-c2ccccc2)oc2ccc3ccccc3c12 | 19.5% (inactive) | –
COC(C)(C)CCCC(C)CC=O (stereo not given) | 5.34% (inactive) | –
CC(C)=CCOC(=O)c1ccccc1 | 1.63% (inactive) | –
C=C(C)c1cccc(C(C)(C)N=C=O)c1 | -8.03% (inactive) | –
Cc1cc(S(=O)(=O)O)c(N)cc1Cl | -1.51% (inactive) | –
c1ccc(CCCc2ccccn2)cc1 | 0.0132% (inactive) | –
O=C1CC2(CCCC2)CC(=O)N1 | 0.537% [at 42.5 µM] (inactive) | –
C#CCOC(=O)[C@@H](C)Oc1ccc(Oc2ncc(Cl)cc2F)cc1 | 2.35% (inactive) | –
CC(C)C(=O)OCc1ccccc1 | 4.26% (inactive) | –
Oc1cccc2[nH]ccc12 | 5% [at 42.5 µM] (inactive) | –
O=C(OCC1(COC(=O)c2cccnc2)CCCC(COC(=O)c2cccnc2)(COC(=O)c2cccnc2)C1O)c1cccnc1 | 8.53% [at 42.5 µM] (inactive) | –
Nc1nc2c(ncn2COC(CO)CO)c(=O)[nH]1 | -0.5% [at 42.5 µM] (inactive) | –
Cc1[nH]cnc1CN1CCc2c(c3ccccc3n2C)C1=O | 5.35% [at 42.5 µM] (inactive) | –
Cc1nc2n(c(=O)c1CCN1CCC(c3noc4cc(F)ccc34)CC1)CCCC2 | -0.0809% [at 42.5 µM] (inactive) | –
COc1c(C)c2c(c(O)c1C/C=C(\C)CCC(=O)O)C(=O)OC2 | 1.08% [at 42.5 µM] (inactive) | –
O=C(O)c1cccc(-c2noc(-c3ccccc3F)n2)c1 | 3.55% [at 42.5 µM] (inactive) | –
COc1ccc(OC)c(OC)c1 | -4.4% (inactive) | –
CCC(C)N(C)C(=O)c1cc2ccccc2c(-c2ccccc2Cl)n1 (stereo not given) | 1.23% [at 42.5 µM] (inactive) | –

Structure (SMILES) | activity change, negative = cytotoxicity | Potency
CCN(CC)C(=O)/C(C#N)=C/c1cc(O)c(O)c([N+](=O)[O-])c1 | -18.7% [at 42.5 µM] (inactive) | –
CC(NC(CCc1ccccc1)C(=O)O)C(=O)N1C(=O)N(C)CC1C(=O)O (stereo not given) | -12.2% [at 42.5 µM] (inactive) | –
O=C(NC(Cc1cc(=O)[nH]c2ccccc12)C(=O)O)c1ccc(Cl)cc1 (stereo not given) | -1.7% [at 42.5 µM] (inactive) | –
Clc1ccc(C(Cn2ccnc2)OCc2c(Cl)cccc2Cl)c(Cl)c1 (stereo not given) | – | 23.7 µM (active)
CC1=CC(O)CC(C)(C)C1 (stereo not given) | -0.927% (inactive) | –
CCCCCCCCCCCCCCN(CCO)CCO | – | 27.3 µM (active)
O=C(OCCCCCOC(=O)c1ccccc1)c1ccccc1 | 2.07% (inactive) | –
O=c1c2ccccc2nnn1CCl | -7.31% (inactive) | –
CCO[Si](CC)(OCC)OCC | 0.334% (inactive) | –
COc1cc2nc(Cl)nc(N)c2cc1OC | -6.38% [at 42.5 µM] (inactive) | –
Cc1ccc(-n2[nH]c(C)c(N=Nc3cccc(-c4cccc(C(=O)O)c4)c3O)c2=O)cc1C | – | 26.6 µM (active)
O=NN(CCCl)C(=O)NC1CCCCC1 | 0.324% [at 42.5 µM] (inactive) | –
O=C(O)c1cc(Cl)cc(Cl)c1O | -4.25% (inactive) | –
CC(C)=CCC/C(C)=C/CC/C(C)=C/C(=O)OCC(=O)[C@@]1(O)CC[C@H]2[C@@H]3CCC4=CC(=O)C=C[C@]4(C)[C@H]3[C@@H](O)C[C@@]21C | – | 6.68 µM (active)
CC(C)=CCC/C(C)=C/COC=O | -5.22% (inactive) | –
O=C(O)c1cccc(C(=O)O)c1C(=O)O | 1.08% (inactive) | –
CO[C@@H]1COCC[C@@H]1N[C@@H]1CC[C@@](C(=O)N2CCc3ncc(C(F)(F)F)cc3C2)(C(C)C)C1 | 1.71% (inactive) | –
CCOC(=O)CC#N | 4.9% (inactive) | –
CCCC(=O)C(CC)Sc1ccoc1C (stereo not given) | -1.98% (inactive) | –
CCCCOCCOC(=O)COc1cc(Cl)c(Cl)cc1Cl | 2.71% (inactive) | –
